34 compounds from PubChem BioAssay (NCATS) can be followed below.

Experiment [1] in a line: qHTS assay for measurement of the activity of small molecule inhibitors on Zika virus induced Caspase-3 activity in human iPSC derived neural progenitor cells (hNPCs) (AID 1224857). Also: % of control where 0% means no effect; nearly all actives have a fitted effect of over 65% in size. In short, it runs like this: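 Quantitative HTS format: human iPSC neural progenitors, 1 h compound pretreatment, ZIKV 2 FFU/cell for 6 h at 37 C. Percent inhibition derived from luminescent caspase-3/7 signal between uninfected and infected controls.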
(qHTS replaces the single test concentration by a dilution series.)

Experiment [2] is described as follows: qHTS assay for measurement of the activity of small molecule inhibitors on Zika virus induced Caspase-3 activity in human astrocytoma cells (AID 1224859).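 Also: plate controls were ZIKV-infected untreated cells for no effect and uninfected cells for full effect.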 Summed up:
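Readout is luminescence from Caspase-Glo 3/7 added after a 6 h ZIKV infection (2 FFU/cell) of compound-pretreated (1 h) SNB-19 cells; data expressed as % inhibition versus uninfected and infected wells.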

A short description of experiment [3]: qHTS assay to identify small molecule inhibitors of chordoma cells - UCH-1 (AID 1259355). Also: % is scaled to controls: 0 for no effect and ±100 for the full control effect; nearly all actives have a fitted effect of over 55% in size. Summed up:
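800 cells/well, overnight attach; compounds pinned at 15 concs, then auranofin/camptothecin/doxorubicin/rubitecan/topotecan combo added; 48hr 37 C, 5% CO2; CellTiter-Glo, 30min RT, luminescence.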

The nature of experiment [4]: qHTS assay to identify small molecule inhibitors of chordoma cells - UCH-2 (AID 1259356). Also: % is scaled to controls: 0 for no effect and ±100 for the full control effect.
Experiment [5] can be described thus: P-glycoprotein substrates identified in KB-8-5-11 adenocarcinoma cell line, qHTS therapeutic library screen (AID 1346987). Also: nearly all actives have a fitted effect of over 65% in size. Also: potency is read from the fitted curve at half-maximal effect. In short, it runs like this: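 Compounds are pinned in dose-response onto KB-8-5-11 cells (500 cells/well, colchicine-free medium) and left 72 h at 37 degree C. CellTiter-Glo luminescence then yields AC50 values.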
A short description of experiment [6]: qHTS assay for cell viability of the p53RE-bla HCT-116 cell line (AID 743292). Also: % is scaled to controls: 0 for no effect and ±100 for the full control effect; nearly all actives have a fitted effect of over 55% in size. Summed up:
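After plating at 4,000 cells per well and a 5 h rest at 37 C, HCT-116 cells carrying p53RE-bla received test chemicals in DMSO. Sixteen hours later at 37 C, CellTiter-Glo was added and luminescence recorded following 30 min at room temperature.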

A short description of experiment [7]: P-glycoprotein substrates identified in KB-3-1 adenocarcinoma cell line, qHTS therapeutic library screen (AID 1346986). Also: nearly all actives have a fitted effect of over 60% in size. The conditions noted are these: KB-3-1 parental cells viability, CellTiter-Glo, 72 h; at 44.5 µM (top of the series) unless noted. In short, it runs like this: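 Viability read by CellTiter-Glo after 72 h compound exposure in dose-response of KB-3-1 and KB-8-5-11 (P-gp-high) cells. Hits needed AC50 < 10 uM, >50% maximum response and curve class -1.1 to -2.4. Cherry-picks retested ± tariquidar, including pcDNA/MDR-19 HEK-293 pair.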

Experiment [8] in a line: Natriuretic polypeptide receptor (hNpr1) antagonism - Pilot counterscreen GloSensor control cell line (AID 1347045; calls by dose curve; also: % is scaled to controls: 0 for no effect and ±100 for the full control effect). Summed up:
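Control counterscreen: luciferase cGMP-biosensor HEK293 cells (no Npr1) received compound for 30 min at room temperature after GloSensor substrate loading. Luminescence was measured before and 20 min after soluble guanylyl cyclase activation by 50 uM nitroprusside.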
Background: The purpose of a counterscreen is to sort out artefacts and off-target activity.

The nature of experiment [9]: qHTS profiling for inhibitors of Plasmodium falciparum (3D7) proliferation (AID 743322; call rule not given here;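 also: infected erythrocytes exposed to compound for 72 h before lysis; 100% = DMSO vehicle wells and 0% = 0.29 µM artemisinin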). To be noted: P. falciparum 3D7 proliferation; at 28.7 µM (top of the series) unless noted. Summed up:
(§1)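 Parasite DNA was quantified by SYBR Green I fluorescence (ex 485, em 535 nm) after overnight lysis in saponin/Triton buffer at room temperature. Cultures at 0.3% parasitemia and 2.5% hematocrit were first exposed to compound for 72 h at 37 C; signals were normalised to artemisinin (0.29 uM) and vehicle wells.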

Experiment [10] in a line: qHTS profiling for inhibitors of Plasmodium falciparum (DD2) proliferation (AID 743323; call rule not given here). The conditions noted are these: lower = more inhibition; at 28.7 µM (top of the series) unless noted. In short, it runs like this: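 Parasite proliferation measured via DNA-dye fluorescence, as uninfected erythrocytes lack DNA. Cultures at 0.3% parasitemia and 2.5% hematocrit incubated 72 h with compound; signal scaled between vehicle and 0.29 uM artemisinin wells.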

Experiment [11] in a line: qHTS profiling of the MIPE4 collection as inhibitors of Plasmodium falciparum (3D7) proliferation (AID 743344; call rule not given here). To be noted: P. falciparum 3D7 in erythrocytes, SYBR Green DNA fluorescence, 72 h; at 28.5 µM (top of the series). Summed up: as §1
The nature of experiment [12]: qHTS profiling of the MIPE4 collection as inhibitors of Plasmodium falciparum (DD2) proliferation (AID 743345; call rule not given here). To be noted: P. falciparum Dd2 in erythrocytes, SYBR Green DNA, 72 h; at 28.5 µM (top of the series). Summed up: as §1
The nature of experiment [13]: qHTS profiling of the MIPE4 collection as inhibitors of Plasmodium falciparum (DD2) proliferation (Rep 2) (AID 743346; call rule not given here). The conditions noted are these: P. falciparum Dd2 in erythrocytes, SYBR Green DNA, 72 h; at 28.5 µM (top of the series). In short, it runs like this:
as §1

Experiment [14] can be described thus: qHTS profiling of the MIPE4 collection as inhibitors of Plasmodium falciparum (HB3) proliferation (AID 743347; call rule not given here;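 also: plate controls were DMSO vehicle wells for no effect and artemisinin wells for full effect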). The conditions noted are these: P. falciparum HB3 in erythrocytes, SYBR Green DNA, 72 h; at 28.5 µM (top of the series). Summed up: as §1

Inconclusive results are not listed. More than one record can exist for a structure, and the calls need not agree. Active and inactive are the calls of the source. Unless noted, calls follow the shape of the dose curve; as a rule, active = well fitted curve in the direction sought with a large enough effect; inconclusive = small, poorly fitted or top-dose-only effect, or another doubt; inactive = no such curve, though single readings can be large; an effect the other way counts as inactive or inconclusive.

For the compound `CC(=O)c1ccc2c(c1)N(CCCN(C)C)c1ccccc1S2`, the compound was classed as inactive in [1], in [2] and in experiment [4]. In addition, the Potency result in [3] and in experiment [5] was “inactive” in each case.

For the compound `CC(O)CN(CCN(CC(C)O)CC(C)O)CC(C)O` (configuration not stated), the Potency entry in experiment [6], in [3] and in experiment [5] was “inactive” each time. Besides, the call in experiment [1], in experiment [2] and in [4] was inactive.

With `NC(=O)N/N=C/c1ccc([N+](=O)[O-])o1`, the Potency entry in experiment [6] and in experiment [3] was “inactive” in each case. The compound was classed as inactive in experiment [1], in experiment [2] and in [4].

Take `Cc1c(Cl)cccc1Nc1ccccc1C(=O)O`: the result in experiment [1], in experiment [2] and in experiment [4] was inactive. In addition, the Potency entry in experiment [3] and in experiment [5] was “inactive” each time.

`CC12CCC(CC1)C(C)(C)O2`: the Potency result in experiment [6], in experiment [3] and in experiment [5] was “inactive” each time. Moreover, the result in experiment [1], in experiment [2] and in [4] was inactive.

`CC(C(O)c1ccc(O)cc1)N1CCC(Cc2ccccc2)CC1` (configuration not stated): the compound was classed as inactive in [1], in experiment [2], in experiment [4] and in experiment [8]. In experiment [7], the outcome was “inactive [at 17.4 µM]”. Further, in [5], the Potency result is “inactive”.

As to `CN1CCN(C2Cc3ccccc3Sc3ccc(Cl)cc32)CC1` (configuration not stated), the compound was classed as inactive in [1], in [2], in experiment [4] and in experiment [8]. Besides, the Potency result in experiment [3] and in experiment [5] was “inactive” in each case.

As to `NC1[C@H]2CN(c3nc4c(cc3F)c(=O)c(C(=O)O)cn4-c3ccc(F)cc3F)C[C@@H]12` (some centres not stated), the outcome in [1], in experiment [2] and in [4] was inactive. In addition, the Potency entry in experiment [5] was “inactive”.

`OCc1cc(C(O)CNCCCCCCOCCCCc2ccccc2)ccc1O` (configuration not stated): the outcome in experiment [1], in experiment [2], in [4] and in [8] was inactive. In experiment [5], the Potency entry was “inactive”.

Turning to `C#CCN(C)Cc1ccccc1`, the compound was classed as inactive in [1], in [2], in experiment [4] and in [8]. In addition, the Potency result in [3] and in experiment [5] was “inactive” each time.

Consider `[Cl][In]([Cl])[Cl]`, for which the Potency entry in experiment [6], in experiment [3] and in [5] was “inactive” throughout. For the same compound, the compound was classed as inactive in [1], in [2] and in experiment [4].

As for `CC(CN1c2ccccc2Sc2ccccc21)N(C)C` (configuration not stated), the call in experiment [1], in [2] and in experiment [4] was inactive.

Take `NC1CCN(c2cccc(Cl)n2)CC1`: the result in [1], in experiment [2], in experiment [4] and in experiment [8] was inactive. Moreover, the Potency entry in experiment [3] and in [5] was “inactive” in each case.

On to `O=C1N=C(O)CN1/N=C/c1ccc(-c2ccc([N+](=O)[O-])cc2)o1`, for which the compound was classed as inactive in experiment [1], in experiment [2], in experiment [4] and in experiment [8]. The Potency result in experiment [5] is “inactive”.

As for `CN(C)CC[C@@H](c1ccc(Cl)cc1)c1ccccn1`, the remaining parasite growth % (stronger effect = lower value) in experiment [9] was 85.4%. In [10], this compound showed an activity, percent of control of 44.8%. For the same compound, the result in experiment [1] and in [2] was inactive. In addition, the Potency result in experiment [5] was “inactive”.

As to `CSc1ccc2c(c1)N(CCC1CCCCN1C)c1ccccc1S2` (configuration not stated), the parasite growth, % of DMSO control in experiment [11] came out at 12.9%. Besides, the parasite growth remaining, % of DMSO control (lower = more inhibition) in experiment [12] worked out at 10.4%. This compound also had a parasite growth, % of control (lower = inhibition) in experiment [13] of 30.8%. In experiment [14], the growth, % of control came out at 4.65%. Moreover, the compound was classed as inactive in experiment [1], in experiment [2] and in experiment [4]. Further, the Potency in [5] was 18.4 µM (active).

`Nc1cc(=O)[nH]c(N)n1`: the compound was classed as inactive in experiment [1] and in [2]. Moreover, the Potency result in [5] is “inactive”.

For the compound `CN(C)CCCN1c2ccccc2CCc2ccccc21`, in experiment [6], the Potency result is “inactive”. Besides, the result in [1], in experiment [2] and in experiment [8] was inactive. Further, the Potency in [5] is 9.2 µM (active).

Turning to `NC(N)=NCCC[C@H](N)C(=O)O`, the result in [1] and in [2] was inactive. For the same compound, the Potency result in experiment [5] was “inactive”.

With `CN(C)CCOC(C)(c1ccccc1)c1ccccn1` (configuration not stated), the Potency result in experiment [6] was “inactive”. Further, the result in experiment [1], in experiment [2] and in [8] was inactive.

Regarding `CC(C)(C(=O)O)c1ccc(C(O)CCCN2CCC(C(O)(c3ccccc3)c3ccccc3)CC2)cc1` (configuration not stated), the call in experiment [1] and in experiment [2] was inactive. Moreover, the Potency result in experiment [5] is “inactive”.

On to `CC(C)C(=O)c1c(C(C)C)nn2ccccc12`, for which the outcome in experiment [1], in [2] and in experiment [8] was inactive. Further, the Potency result in experiment [5] is “inactive”.

With `Cc1cc(C(C#N)c2ccc(Cl)cc2)c(Cl)cc1NC(=O)c1cc(I)cc(I)c1O` (configuration not stated), the compound was classed as inactive in experiment [2], in experiment [4] and in experiment [7]. The Potency entry in experiment [3] is “inactive”. Further, the Potency in experiment [5] is 16.4 µM (active) and inactive.

Consider `CC(C)(C)[C@]1(O)CCN2C[C@H]3c4ccccc4CCc4cccc(c43)[C@@H]2C1`, for which the outcome in experiment [1], in [2] and in [8] was inactive.

Take `CNCC(O)c1ccc(O)c(O)c1` (configuration not stated): the compound was called inactive in experiment [1], in [2] and in experiment [8].

For the compound `CC1=C(CC(=O)O)c2cc(F)ccc2/C1=C\c1ccc(S(C)(=O)=O)cc1`, the result in [1], in experiment [2] and in experiment [8] was inactive. Further, in [5], the Potency entry was “inactive”.

In the case of `CCN(CC)CCOC(=O)C1(C2CCCCC2)CCCCC1`, the compound was called inactive in [1], in [2] and in [8]. Moreover, the Potency result in experiment [5] is “inactive”.

For `CC(C)(C)c1onc(OCP(=O)(O)O)c1CC(N)C(=O)O` (configuration not stated), the outcome in experiment [1], in experiment [2] and in experiment [8] was inactive.

For `CC[C@H]1CN2CCc3cc(OC)c(OC)cc3[C@@H]2C[C@@H]1C[C@H]1NCCc2cc(OC)c(OC)cc21`, the call in [1], in experiment [2] and in experiment [8] was inactive.

Consider `COC(=O)C1=C(C)NC(C)=C(C(=O)OC)C1c1ccccc1[N+](=O)[O-]`, for which the compound was called inactive in experiment [2] and in [4]. Besides, the Potency entry in [3] is “inactive”.

For `C[C@]12C[C@H](O)[C@H]3[C@@H](CCC4=CC(=O)CC[C@@]43C)[C@@H]1CC[C@@H]2C(=O)CO`, the Potency entry in [6] is “inactive”. Moreover, the result in experiment [1], in [2], in experiment [4] and in [8] was inactive.

Consider `CN(C)CCC=C1c2ccccc2CCc2ccccc21`, for which the Potency result in [6] was “inactive”. For the same compound, the call in experiment [1], in [2] and in experiment [8] was inactive.

Consider `CC/C=C(\C(=O)N[C@@H]1C(=O)N2C(C(=O)OCOC(=O)C(C)(C)C)=C(COC(N)=O)CS[C@H]12)c1csc(N)n1`, for which the outcome in experiment [1] and in [2] was inactive. Besides, the Potency entry in experiment [5] was “inactive”.

With `N=c1c[n+](N2CCOCC2)[n-]o1`, the compound was classed as inactive in experiment [1], in experiment [2] and in experiment [8].
